Experimental findings from PubChem BioAssay (NCATS) are described below.

Records with an inconclusive call do not appear. Activity calls are given as the source filed them. Unless noted, calls come from the whole dose curve; as a rule, active = well fitted curve in the direction sought with a large enough effect; inconclusive = small, poorly fitted or top-dose-only effect, or another doubt; inactive = no such curve, though single readings can be large; an effect the other way counts as inactive or inconclusive.

Test [1] can be described thus: Cytotoxicity counterscreen for NFkB agonists and antagonists (AID 624476;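 note: cells exposed to compound for 48 hours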; note: potency is the fitted concentration of half-maximal effect). (In general: A counterscreen serves to expose hits that act by an unwanted route or on another target.)
A short description of test [2]: qHTS Assay for Identification of Small Molecule Agonists for NFkB Signaling Pathway. (AID 624478).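 Note: compounds tested together with TNF alpha at its EC50 of 10 pM; 0% is about no effect.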 An outline of the steps:
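Activators were sought in reporter cells stimulated at the TNF alpha EC50 (10 pM final). Compound and cytokine were co-incubated 5 hours at 37 C before beta-lactamase substrate detection by dual-emission fluorescence.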

A short description of test [3]: Cell Proliferation Assay against the HBL1 Cell Line (AID 651646).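 Note: cells exposed to compound for 48 h before reading.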 As to conditions: HBL1 DLBCL cells; at 46.1 µM (top of the series). An outline of the steps:
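HBL1, 500 cells/well, RPMI no phenol red + 5% FBS; cpd pinned, 48 h 37C/5% CO2; CellTiter-Glo, 15 min RT, luminescence. % activity: DMSO = 100%, bortezomib 9.2 uM final = 0%.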

The nature of test [4]: Cell Proliferation Assay against the TMD8 Cell Line (Caspase readout at 8 hrs) (AID 651713). Note: potency is the fitted concentration of half-maximal effect. The gist of the method: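 Caspase 3/7 activation in ABC DLBCL TMD8 cells is measured by luminescence after an 8 h compound exposure at 37C. Relative light units are scaled between DMSO (0%) and 9.2 uM final bortezomib (100%).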
The nature of test [5]: qHTS Assay for Identification of Small Molecule Antagonists for NFkB Signaling Pathway. (AID 624479; calls by dose curve;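 note: pathway stimulated with TNF alpha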; note: potency is the fitted concentration of half-maximal effect).
Test [6] can be described thus: Cell Proliferation Assay against the TMD8 Cell Line (AID 651645).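 Note: cells exposed to compound for 48 h before reading.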 As to conditions: TMD8 DLBCL cell line proliferation/viability; at 46.1 µM (top of the series). The gist of the method:
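TMD8 cells, 500/well in RPMI with 5% FBS, dosed immediately and grown 48 h at 37 C, 5% CO2. CellTiter-Glo luminescence normalised to DMSO 100% and 9.2 uM bortezomib (final) 0%.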

A short description of test [7]: Cell Proliferation Assay against the TMD8 Cell Line (Caspase readout at 16 hrs) (AID 651712). Note: potency is the fitted concentration of half-maximal effect. An outline of the steps:
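Caspase-Glo luminescence after 16 h compound exposure of TMD8 cells, 37 °C, 5% CO2. Medium: RPMI without phenol red, 5% FBS. Normalisation: DMSO = 0%, bortezomib 9.2 uM final = 100%.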

For the compound `Cc1nc2cnc3ccc(C#Cc4cccnc4)cc3c2n1-c1ccc(C(C)(C)C#N)cc1`, the Potency entry in test [1] was “inactive”. Also, the outcome in test [2] was inactive. In test [3], the viability, percent of control amounted to 0.379%. In addition, the Potency in test [4] is 26.4 µM (active).

Consider `C=CC(=O)Nc1cc2c(Nc3ccc(F)c(Cl)c3)ncnc2cc1C#CC(C)(C)N1CCN(C)CC1`, for which the Potency was 7.43 µM (active) in test [1], 4.73 µM (active) in test [5] and 5.26 µM (active) in test [4]. In addition, the viability, percent of control in test [3] stood at 0.0807%.

Turning to `CC(C)(C)OC(=O)Nc1ccc(-c2cc(C(=O)NCCCCCCC(=O)NO)no2)cc1`, in test [2], the result was inactive. Further, in test [5], the Potency entry is “inactive”. Moreover, in test [6], the viability (% of control) came out at 2.43%. Besides, the viability, percent of control in test [3] came out at 3.39%. The Potency in test [7] is 1.32 µM (active).

In the case of `C=CC(=O)Nc1cc2c(Nc3ccc(F)c(Cl)c3)ncnc2cc1OCCCN1CCOCC1`, the Potency is 23.5 µM (active) in test [1], 16.8 µM (active) in test [5] and 14.8 µM (active) in test [4]. The viability, percent of control in test [3] was found to be 0.769%.

Regarding `CS(=O)(=O)N1CCN(Cc2cc3nc(-c4cccc5[nH]ncc45)nc(N4CCOCC4)c3s2)CC1`, the outcome in test [2] was inactive.

Take `NC(=O)c1c(OCc2c(F)cc(Br)cc2F)nsc1NC(=O)NCCCCN1CCCC1`: the Potency result in test [1] and in test [7] was “inactive” throughout. Further, in test [2], the call was inactive. Moreover, in test [6], the viability (% of control) turned out to be 8.16%. Further, the viability, percent of control in test [3] worked out at 4.14%.

Turning to `c1ccc2c(CCNc3ccc(Nc4ccncc4)cc3)c[nH]c2c1`, the Potency result in test [1] was “inactive”. The Potency in test [5] was 10.6 µM (active); in test [7], 23.5 µM (active). In addition, in test [6], the viability (% of control) was found to be 3.66%. Besides, in test [3], the viability, percent of control was found to be 22.1%.

Regarding `C=CC(=O)Nc1cccc(Oc2nc(Nc3ccc(N4CCN(C)CC4)cc3OC)ncc2Cl)c1`, in test [2], the outcome was inactive. Also, the Potency entry in test [5] is “inactive”. The viability (% of control) in test [6] stood at 0.697%. Besides, the viability, percent of control in test [3] turned out to be 2.13%. Besides, the Potency in test [4] is 7.43 µM (active).

Turning to `Cc1cc(Nc2cc(NC(=O)c3c(Cl)cccc3Cl)ccn2)nc(N)n1`, the compound was classed as inactive in test [2]. In addition, the Potency is 0.266 µM (active) in test [5], 18.7 µM (active) in test [7] and 29.6 µM (active) in test [4]. Besides, in test [6], the viability (% of control) worked out at 2.69%. For the same compound, the viability, percent of control in test [3] came to 31.3%.

As for `O=C(Nc1cc(C(F)(F)F)cc(C(F)(F)F)c1)c1cc(Cl)ccc1O`, the Potency in test [1] was 0.235 µM (active); in test [7], 0.296 µM (active). The call in test [2] was inactive. For the same compound, the viability (% of control) in test [6] turned out to be 1.86%. Moreover, the viability, percent of control in test [3] worked out at 12.7%.

In the case of `COc1cc(C(C)C)c2c(c1)S(=O)(=O)N(COc1cc(=O)n3cccc(OCCN4CCCCC4)c3n1)C2=O`, the result in test [2] was inactive. Besides, the Potency in test [5] is 14.9 µM (active). The viability (% of control) in test [6] was 0.892%. For the same compound, the viability, percent of control in test [3] worked out at 1.12%. Further, in test [7], the Potency result is “inactive”.

Take `C=C1C(=CC=C2CCC[C@]3(C)[C@@H]([C@H](C)C=C[C@H](C)C(C)C)CC[C@@H]23)C[C@@H](O)C[C@@H]1O`: the outcome in test [2] was inactive. Further, the Potency in test [5] was 21.1 µM (active).

With `O=c1[nH]nc(Sc2ncc([N+](=O)[O-])s2)n1-c1ccc2c(c1)OCCO2`, the outcome in test [2] was inactive. Besides, the Potency in test [5] was 23.7 µM (active). Also, in test [6], the viability (% of control) amounted to 0.996%. Besides, in test [3], the viability, percent of control is -0.138%. In addition, the Potency entry in test [7] and in test [4] was “inactive” in each case.

Take `COc1cc2nccc(Oc3ccc(NC(=O)C4(C(=O)Nc5ccc(F)cc5)CC4)cc3)c2cc1OC`: in test [2], the result was inactive. The figures for the Potency in test [5] and in test [7] were 16.8 µM (active) and 26.4 µM (active), respectively. The viability (% of control) in test [6] is 18.7%. For the same compound, the viability, percent of control in test [3] is 3.78%.

In the case of `Cc1ccc(C(=O)Nc2ccc(CN3CCN(C)CC3)c(C(F)(F)F)c2)cc1C#Cc1cnc2cccnn12`, the Potency was 20.9 µM (active) in test [1], 2.66 µM (active) in test [5], 0.662 µM (active) in test [7] and 23.5 µM (active) in test [4]. Also, in test [6], the viability (% of control) came to 1.83%. The viability, percent of control in test [3] is 2.46%.

For `CCCCc1nc2cc(C=CC(=O)NO)ccc2n1CCN(CC)CC`, the Potency in test [1] is 14.8 µM (active); in test [7], 0.332 µM (active). In addition, in test [2], the compound was classed as inactive. Moreover, the viability, percent of control in test [3] was determined as 1.9%. Further, the Potency entry in test [4] was “inactive”.

`Clc1ccc2ncc(-c3cccc(NC4CNC4)n3)n2c1`: the call in test [2] was inactive. In addition, the Potency in test [5] is 6.68 µM (active). For the same compound, in test [6], the viability (% of control) was determined as 1.46%. In addition, the viability, percent of control in test [3] was found to be 34.2%.

For the compound `CC1=C(CO)C(=O)O[C@@H]([C@@H](C)[C@H]2CC[C@H]3[C@@H]4C[C@H]5O[C@]56[C@@H](O)C=CC(=O)[C@]6(C)[C@@H]4CC[C@]23C)C1`, the Potency in test [1] was 3.32 µM (active); in test [5] it was 1.49 µM (active). In addition, the viability (% of control) in test [6] worked out at 0.616%. Moreover, the viability, percent of control in test [3] is 1.69%. Moreover, the Potency result in test [7] and in test [4] was “inactive” in each case.

Take `Nc1ccc(C(=O)c2cc3c(ccc4ccccc43)[nH]2)cc1`: the compound was classed as inactive in test [2]. In addition, the Potency is 14.9 µM (active) in test [5] and 26.4 µM (active) in test [7]. Besides, the viability (% of control) in test [6] worked out at 28.2%. In test [3], the viability, percent of control came out at 14.4%. Further, the Potency result in test [4] was “inactive”.

Take `CCCCCN(CCC12CC3CC(CC(C3)C1)C2)C(=O)NCCCc1ccncc1`: the Potency in test [1] is 23.5 µM (active); in test [5] it was 21.1 µM (active); in test [4], 23.5 µM (active). In addition, the viability (% of control) in test [6] came to 1.96%. The viability, percent of control in test [3] came out at 1.97%.

Regarding `COc1ccc(OC)c(-c2nnc3ccc(-c4ccc(OC)c(O[C@@H]5CCOC5)c4)nn23)c1`, the Potency entry in test [1] is “inactive”. In addition, in test [2], the call was inactive. In test [6], the viability (% of control) came out at 15.1%. The viability, percent of control in test [3] is 42.3%. Moreover, the Potency in test [7] was 20.9 µM (active).

Regarding `COC(=O)c1ccc2c(C(=Nc3ccc(N(C)C(=O)CN4CCN(C)CC4)cc3)c3ccccc3)c(O)[nH]c2c1`, the results for the Potency in test [1], in test [7] and in test [4] were 23.5 µM (active), 0.469 µM (active) and 26.4 µM (active), respectively. The outcome in test [2] was inactive. The viability, percent of control in test [3] stood at 2.34%.
